Data published in publication PMC6792352, “Limited Chemical Structural Diversity Found to Modulate Thyroid Hormone Receptor in the Tox21 Chemical Library” (Environmental Health Perspectives, 2019).
Where a name gives a salt, the structure may show the parent alone.

test system: thyroid hormone receptor (endogenous TRα and TRβ); set-up: species or system GH3-TRE-Luc (rat pituitary); GH3-TRE-Luc luciferase reporter, antagonist mode against 1 nM T3, loss of signal, qHTS; conditions: read-out: Average AC50 (uM) GH3-TRE-Antag, antagonist mode, 1 nM T3, no GH3 cytotoxicity hit

Compound | AC50 [µM]
CCOc1ccc2nc3cc(N)ccc3c(N)c2c1 [Ethacridine lactate hydrate] | 40.1
COc1ccc2[nH]c([S+]([O-])Cc3ncc(C)c(OC)c3C)nc2c1 (centres unmarked) [Omeprazole] | > 50
COc1c(C)c2c(c(O)c1C/C=C(\C)CCC(=O)O)C(=O)OC2 [Mycophenolic acid] | 0.537
NC(=O)C1(N2CCCCC2)CCN(CCCC(=O)c2ccc(F)cc2)CC1 [Pipamperone dihydrochloride] | 25.9
OCCCCCCCCCCCCBr [12-Bromo-1-dodecanol] | 85.6
CCCC(=O)N1CCCN(c2nc(N)c3cc(OC)c(OC)cc3n2)CC1 [Bunazosin hydrochloride] | 47.9
Cc1ccc2oc(CN(Cc3ccccc3)C(=O)Nc3c(F)cc(F)cc3F)c(-c3ccc(Cl)cc3)c2c1 [FR145237] | 4.47
C[C@]12C=CC(=O)N[C@@H]1CC[C@@H]1[C@@H]2CC[C@]2(C)[C@@H](C(=O)Nc3cc(C(F)(F)F)ccc3C(F)(F)F)CC[C@@H]12 [Dutasteride] | 3.44
CCCCCCCCCCC(=O)O [Undecanoic acid] | 60.2
Cc1ccc(/C(=C\CN2CCCC2)c2ccccn2)cc1 [Triprolidine] | 21.5
CC(Cc1ccc(C(C)(C)C)cc1)CN1C[C@@H](C)O[C@@H](C)C1 (stereo partly drawn) [(2R,6S)-Fenpropimorph] | 47.3
CC(=O)[C@H]1[C@H](C#N)C[C@H]2[C@@H]3CC=C4C[C@@H](O)CC[C@]4(C)[C@H]3CC[C@@]21C [Pregnenolone carbonitrile] | 13.1
CNc1cc(OC)c(C(=O)N[C@@H]2CCN(Cc3ccccc3)[C@@H]2C)cc1Cl (racemic) [Nemonapride] | 36.4
Cc1nc2ccccn2c(=O)c1CCN1CCC(C(=O)c2ccc(F)cc2)CC1 [Pirenperone] | 47
CC(=O)O[C@H]1CC[C@@]2(C)C(=CC[C@@H]3[C@@H]2CC[C@]2(C)C(c4cccnc4)=CC[C@@H]32)C1 [Abiraterone acetate] | 50
Cl/C=C\C[N+]12CN3CN(CN(C3)C1)C2 [Chloroallyl methenamine chloride] | 89.1
CC(C)CCOC(=O)/C=C/c1ccccc1 [3-Methylbutyl cinnamate] | 81.8
CC(C)=CC1C(C(=O)OC(C#N)c2cccc(Oc3ccccc3)c2)C1(C)C (centres unmarked) [Cyphenothrin] | 79.9

Compound | AC50 [µM]
O=C(COc1ccc(Cl)cc1)OCCNC12CC3CC(CC(C3)C1)C2 [Adafenoxate] | 26
Cc1cc(-n2c(=O)[nH]c(=O)n(C)c2=O)ccc1Oc1ccc(S(=O)(=O)C(F)(F)F)cc1 [Toltrazuril sulfone] | 51.6
CC1=CC(C)(C)Nc2ccccc21 [1,2-Dihydro-2,2,4-trimethylquinoline, polymer] | 28
O=[N+]([O-])c1cc[n+]([O-])cc1 [4-Nitropyridine-1-oxide] | 80.5
O=C(O)c1cccc(C[C@@H]2COc3ccc(OCc4nc5cc(F)ccc5s4)cc3[C@@H]2O)c1 [CP-085958] | 53.1
CC#Cc1cc(C)nc(Nc2ccccc2)n1 [Mepanipyrim] | 64.8
O=C1CCN(c2ccccc2)N1 [3-Pyrazolidinone,1-phenyl-] | > 90
Nc1ccc(Br)cc1 [4-Bromoaniline] | 47.9
N#Cc1cc(Br)c(O)c(Br)c1 [Bromoxynil] | 69.3
Brc1cc(Oc2cc(Br)c(Br)c(Br)c2Br)c(Br)c(Br)c1Br [Octabromodiphenyl ether] | 10.5
CCN(CC)CCOc1ccc2c(c1)C(=O)c1cc(OCCN(CC)CC)ccc1-2 [Tilorone] | 17.6
O=C1c2ccccc2C(=O)C1(O)O [Ninhydrin] | 80
CN1CCC(OC(c2ccccc2)c2ccccc2)CC1 [Diphenylpyraline hydrochloride] | 9
Oc1ccc(C(=C(Cl)Cl)c2ccc(O)cc2)cc1 [Bis(4-hydroxyphenyl)-2,2-dichloroethylene] | 38.4
CC[C@H](C)C(=O)O[C@H]1C[C@H](O)C=C2C=C[C@H](C)[C@H](CC[C@@H](O)C[C@@H](O)CC(=O)O)[C@H]21 [Pravastatin sodium] | 18.4
Cc1nc(-c2ccc(OCC(C)C)c(C#N)c2)sc1C(=O)O [Febuxostat] | 17.9
C#C[C@]1(OC(C)=O)CC[C@H]2[C@@H]3CCC4=CC(=O)CC[C@@H]4[C@H]3CC[C@@]21C [Norethindrone acetate] | 10
